Screening data from PubChem BioAssay.
TROY signal inh: blocks TROY-dependent signaling in reporter cells. Q293 LMP1-TROYcd NF-kB luciferase reporter, 4 h. inhibition, % at 10 µM. hit rate 0.98% among 360,000. AID 1347056;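 active = compounds whose plate-normalised and pattern-corrected inhibition of the luciferase reporter signal at the single screening dose is 50% or more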
HSP90 inh: inhibitors of HSP90 luciferase refolding in rabbit reticulocyte lysate; luciferase refolding luminescence, 3 h; hit rate 0.91% among 290,000; inhibition, % at 5.6 µM;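 active = inhibition above the screen-wide mean plus 3 SD, computed separately per campaign, cut at about 16% in these data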;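 note: inhibitors lower the luminescence because luciferase stays unfolded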
HIF-2a inh: inhibitors of HIF-2a. hit rate 0.72% among 360,000. 786-0 RCC cells HIF-2a reporter, luciferase luminescence, overnight. inhibition, % at 18.8 µM. AID 624352;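 active = inhibition of the luminescence signal of 40% or more relative to plate controls, in a single-dose primary screen at 18.75 µM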
aSyn 5UTR inh: MLPCN primary screen, SNCA 5' untranslated region. hit rate 0.82% among 300,000. AID 1813. alpha-synuclein 5'UTR reporter, inhibitor activity. inhibition, % (tested at 7.5 µM); in the data active = inhibition above about 60%;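 note: H4 neuroglioblastoma cells stably carrying SNCA 5'UTR luciferase fusion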
C8 TRAIL sens: caspase-8 TRAIL sensitization | hit rate 1% among 360,000 | NB7+C8 cells + TRAIL, ATPlite viability luminescence | AID 624354 | inhibition (viability loss, TRAIL sensitization), % at 10 µM;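 active = compounds causing at least 50% loss of cell viability in the single-dose screen, relative to plate controls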
TWEAK Fn14 block: TWEAK-Fn14 signaling inhibition. hit rate 2% among 360,000. TWEAK-stimulated Fn14 reporter cells, luciferase luminescence, 8 h. inhibition, % at 10 µM; in the data active = inhibition above about 50%
Each line names hits and unclear results; the compound was inactive in the other large screens. Rows were chosen to be rich in hits. Some 3.9% of all compounds tested hit in one or more screens of this group.

Cc1cc(C)cc(CC(Cc2nc3ccccc3[nH]2)c2nc3ccccc3[nH]2)c1 (stereo not drawn)	TROY signal inh 52, TWEAK Fn14 block 56
CSC[C@H]1CN(CCc2ccccc2)C(=O)[C@@H]1CC(=O)Nc1ccccc1	none (no result: HSP90 inh, aSyn 5UTR inh)
COC(=O)C1CCN(C2CN(Cc3ccc([N+](=O)[O-])cc3)S(=O)(=O)C2)CC1 (stereo not drawn)	none (no result: HSP90 inh, aSyn 5UTR inh)
O=C(Nc1nc2ccccc2[nH]1)c1ccccc1[N+](=O)[O-]	none
CC1(C)CC(=O)C2=C(C1)N=C1c3ccccc3C(=O)C1C2c1ccc(Cl)cc1 (stereo not drawn)	HIF-2a inh 47, TWEAK Fn14 block 66
Cc1ccc(-c2nc(C(=O)NCC3CCCO3)cc3c2[nH]c2ccccc23)cc1 (stereo not drawn)	TWEAK Fn14 block 53.1
Cc1c(C(=O)Nc2ccc3c(c2)OCCO3)sc2nc(-c3ccccc3)cn12	TROY signal inh 67, TWEAK Fn14 block 85
COc1cccc(/C=N/NC(=O)c2c(C)nc3ccc(Br)cn23)c1O	aSyn 5UTR inh 71
CCOc1ccc(/C=N/NC(=O)c2[nH]ncc2Br)c(O)c1	C8 TRAIL sens 78.9, TWEAK Fn14 block 75.7
COc1ccccc1Cc1c(-c2ccc(C#N)cc2)nc2c(C)cc(Br)cn12	none (no result: HSP90 inh, aSyn 5UTR inh)
Cc1cscc(C)c1=S	none (no result: HSP90 inh, aSyn 5UTR inh)
CCN(CC)c1ccc(-c2nn3c(-c4ccccc4OC)nnc3s2)cc1	aSyn 5UTR inh 83
COc1ccccc1N=C(C)C1=C(O)CC(c2ccccc2)CC1=O (stereo not drawn)	aSyn 5UTR inh 122
CC1CCC(C(C)C)C(OC(=O)COC(=O)c2ccc(N)cc2)C1 (stereo not drawn)	none
CCOC(=O)CC(=O)Nc1ncnc2c1C(c1ccccc1)c1c(ccc3ccccc13)O2 (stereo not drawn)	none (no result: HSP90 inh, aSyn 5UTR inh)
CCOc1cccc2cc(-c3nnc(NCc4ccco4)s3)c(=O)oc12	C8 TRAIL sens 55
COc1cc2c(cc1OC)-c1cc(Nc3ccc(C)cc3)nc(=O)n1CC2	none
Cc1cc(C)nc(Sc2ncnc3c2oc2ccccc23)n1	TWEAK Fn14 block 56
CC[C@]12c3[nH]c4ccc(Cl)cc4c3CCN1C(=O)[C@@H](CC(=O)NCCC1=CCCCC1)C[C@@H]2C(=O)N1CCN(C(=O)c2ccco2)CC1	none (no result: HSP90 inh, aSyn 5UTR inh)
CCOc1cc(/C=C/C(=O)c2ccc(C)cc2)ccc1OCC(=O)N(C)C	TWEAK Fn14 block 59
COc1ccc(Nc2nc(NC(C)C)nc3ccsc23)cc1OC	none (no result: HSP90 inh, aSyn 5UTR inh)
Cc1sc2ncnc(SCC(=O)c3ccc(Cl)s3)c2c1C	none (no result: TROY signal inh, HIF-2a inh, C8 TRAIL sens, TWEAK Fn14 block)
Nc1c(-c2ccc(Cl)cc2)cnn1-c1ccccc1	none
Cc1ccc(-c2csc3ncnc(SCC(=O)NCc4ccc5c(c4)OCO5)c23)cc1	none
COc1cc(O)cc(O)c1C(=O)/C=C/c1ccccc1	TWEAK Fn14 block 78
Cc1cc(/C=N/n2c(COc3ccccc3)nc3ccccc3c2=O)c(O)c([N+](=O)[O-])c1	C8 TRAIL sens 51
CC(C)(C)C(=O)NC(NC(=O)C(C)(C)C)c1ccc([N+](=O)[O-])cc1	none
CC(CC(=O)N1CCN(c2cccc(Cl)c2)CC1)S(=O)(=O)c1ccc2c(c1)NC(=O)CO2 (stereo not drawn)	TWEAK Fn14 block 59
O=C(CN1C2CCCC1CC(NC(=O)c1ccco1)C2)Nc1ccccc1C(F)(F)F (stereo not drawn)	none
Cc1cc(C)c(C(=O)Nc2ccc3c(c2)OCCO3)c(C)c1	none (no result: HSP90 inh, aSyn 5UTR inh)
CC1(C(=O)Nc2ccc3c(c2)OCCO3)CN(S(C)(=O)=O)CC(=O)N1CCc1ccccc1 (stereo not drawn)	none (no result: TROY signal inh, HSP90 inh, aSyn 5UTR inh, TWEAK Fn14 block)
Cc1ccc(S(=O)(=O)N2CCCCC2C(=O)N(C)c2ccccc2)cc1 (stereo not drawn)	none
Cc1ccc(-n2c3c(cc(C(=O)NCC(=O)c4ccccc4)c2=O)C(=O)CCC3)cc1	TWEAK Fn14 block 93
O=C(NC(=S)/C(=C1\CCCCCN1)[N+](=O)[O-])c1ccccc1	TROY signal inh 87, C8 TRAIL sens 78, TWEAK Fn14 block 99 (no result: HSP90 inh, aSyn 5UTR inh)
CC(C)[Si]1(C(C)C)OCC2OC(n3cnc4c(N)ncnc43)C(N)C2O[Si](C(C)C)(C(C)C)O1 (stereo not drawn)	none (no result: HSP90 inh, aSyn 5UTR inh)
Cc1sc(NC(=O)C2CC(=O)N(Cc3ccco3)C2)nc1-c1ccccc1 (stereo not drawn)	none (no result: HSP90 inh, aSyn 5UTR inh)
O=c1cc2oc3cc(O)c(O)cc3c(-c3ccccc3[N+](=O)[O-])c-2cc1O	aSyn 5UTR inh 71
O=C(COC(=O)c1cc(S(=O)(=O)N2CCCC2)ccc1O)Nc1ccccc1Br	none (no result: HSP90 inh, aSyn 5UTR inh)
O=C(CNc1ccc2ccccc2c1)N/N=C/c1ccc(C(=O)O)cc1	TWEAK Fn14 block 53
CN1C(=O)N(CC(=O)c2ccc3c(c2)OCO3)C(=O)C12CCCCC2	none (no result: HSP90 inh, aSyn 5UTR inh)
COc1cccc(C2=Nn3c(nnc3-c3ccccc3O)SC2)c1	none
O=C(OCc1cccc(C(F)(F)F)c1)c1cc(S(=O)(=O)N2CCOCC2)ccc1F	C8 TRAIL sens 72 (no result: HSP90 inh)
CCCSc1nnc(Sc2nnnn2-c2ccccc2)s1	TWEAK Fn14 block 82
CN1CCN(c2ccccc2NC(=O)c2ccc(-c3ccc(Cl)c(Cl)c3)o2)CC1	none
O=C(Nc1ccc(-n2ccc(C(F)(F)F)n2)cc1)Nc1cccc(Cl)c1	TWEAK Fn14 block 72
Cc1ccsc1CN(C)C(=O)C(NC(=O)c1cccc(S(=O)(=O)N2CCOCC2)c1)C(C)C (stereo not drawn)	none (no result: HSP90 inh, aSyn 5UTR inh)
CCOc1ncccc1C(=O)Nc1ccc(C)c(S(=O)(=O)N2CCCCCC2)c1	TWEAK Fn14 block 63 (no result: HSP90 inh, aSyn 5UTR inh)
O=C(c1ccc(-c2nnc(-c3ccccc3)o2)cc1)N1CCCCCC1	TWEAK Fn14 block 57
CCS(=O)(=O)N1Cc2ccccc2CC1C(=O)Nc1nc2ccccc2s1 (stereo not drawn)	TROY signal inh 70, HSP90 inh 26, TWEAK Fn14 block 81
CC(=O)Nc1cccc(C(=O)OC(C)C(=O)NCc2ccc3c(c2)OCO3)c1 (stereo not drawn)	none (no result: HSP90 inh)
CC1Cc2ccccc2N1C(=O)c1cc2c(=O)n3ccccc3nc2n1C (stereo not drawn)	TWEAK Fn14 block 53
COc1ccc(Cl)cc1C(=O)O/N=C(\N)c1ccc(Cl)cc1	none
Cc1ccc(/C=N/NC(=O)c2c(C)nc3ccc(Br)cn23)cc1	aSyn 5UTR inh 80
O=C(Nc1ccccc1N1CCCCC1)c1ccc(-c2ccc(Cl)cc2)o1	aSyn 5UTR inh 99
CCN1/C(=C/C(C)=C/c2sc3ccccc3[n+]2CC)Sc2ccccc21	HIF-2a inh 95, aSyn 5UTR inh 100, C8 TRAIL sens 50, TWEAK Fn14 block 82
Cc1cc(OCCCN2CCC(C(O)(c3ccccc3)c3ccccc3)CC2)ccc1Br	none (no result: HSP90 inh, aSyn 5UTR inh)
CCOC(=O)NC(=O)CSc1nc(C)cc(C)c1C#N	C8 TRAIL sens 72
COC(=O)Cc1ccc(NC(=S)N2CCN(c3cc(Cl)ccc3C)CC2)cc1	TWEAK Fn14 block 56
CC(=O)CC1=NC(C)(C)Cc2ccccc21	TROY signal inh 52.6
CS(=O)(=O)c1cc(C(=O)O)cc(NCc2ccccc2)c1Oc1ccccc1	none (no result: HSP90 inh, aSyn 5UTR inh)
Cn1cnc2ncnn2c1=S	none (no result: HSP90 inh, aSyn 5UTR inh)
CCN(C(=S)Nc1cccc2ccccc12)c1ccccc1	TWEAK Fn14 block 83 (no result: HSP90 inh, aSyn 5UTR inh)
Oc1ccc(-c2cnc(-c3ccc(O)cc3)nc2)cc1	C8 TRAIL sens 80
